# From PubChem BioAssay (NCATS)
# Results filed as inconclusive are left out. A call without a number means that no potency is given here. Calls of active or inactive are those of the source. Unless noted, calls follow the shape of the dose curve; as a rule, active = well fitted curve in the direction sought with a large enough effect; inconclusive = small, poorly fitted or top-dose-only effect, or another doubt; inactive = no such curve, though single readings can be large; an effect the other way counts as inactive or inconclusive.
# Experiments:
# [1] = AP1 Signaling Pathway (AID 357; active = well fitted curve in either direction with a large enough effect, not every such curve was filed as active;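 also: ME-180 reporter cells stimulated with EGF at its EC50 level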); details: ME-180 AP-1-bla reporter, EGF-induced, beta-lactamase ratio, 5 h; at 7.69 µM (top of the series) unless noted
# Outline: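 Cells are seeded overnight, exposed to compound titrations and an EC50 level of EGF for 5 hours at 37 °C, then loaded with CCF4 dye for 2.5 hours. Beta-lactamase activity under the AP-1 element is read as a blue/green ratio.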
# [2] = NFAT Signaling Pathway (AID 444; active = well fitted curve in either direction with a large enough effect, not every such curve was filed as active;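 also: carbachol stimulus at about its EC50 of 1 µM final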); details: Jurkat NFAT-bla M1, carbachol, beta-lactamase ratio, 5 h; at 7.69 µM (top of the series) unless noted
# Outline: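 Jurkat cells with NFAT-driven β-lactamase reporter and co-expressed M1 receptor, stimulated with carbachol (final 1 uM, ~EC50), compound titration, 5 h at 37 °C. CCF4 loaded 1 h at RT; 460/530 nm ratio gave %activity and AC50.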
# [3] = Stat Signaling Pathway (AID 446; active = well fitted curve in either direction with a large enough effect, not every such curve was filed as active;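 also: ME-180 cervical cancer cells given 40 pM IL-6 alongside compound; SIE-controlled beta-lactamase reporter measured as 460/530 nm FRET emission ratio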); details: ME-180 (cervical carcinoma) SIE beta-lactamase reporter, IL-6 stimulated, 5 h; at 7.69 µM (top of the series) unless noted
# Outline: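 Emission at 460 and 530 nm (excitation 405 nm) reports SIE-controlled beta-lactamase in ME-180 cells. Cells received compound with 40 pM IL-6 for 5 hrs at 37 C; data scaled between 300 pM IL-6 and 125 nM JAK-inhibitor controls.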
# [4] = target: Glucocorticoid receptor (Homo sapiens) (UniProt P04150); experiment: GR-GFP Redistribution (AID 450;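 active = compounds whose dose series gives a full or clear partial fitted curve of increased nuclear translocation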; also: potency is read from the fitted curve at half-maximal effect); details: U2OS GR-GFP nuclear translocation, laser cytometry, 2 h
# [5] = target: Glucocorticoid receptor (Homo sapiens) (UniProt P04150); experiment: GR-EFC Redistribution (AID 451; calls by dose curve; also: potency is read from the fitted curve at half-maximal effect); details: CHO-K1 GR-EFC translocation, beta-gal luminescence, 2 h
# Outline: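 CHO-K1 cells expressing nuclear EA and GR-ED fragments of b-gal; compounds titrated up to 46 uM final, 2 h at 37 C. GR nuclear translocation read as complemented b-gal luminescence after 1 h RT detection.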
# [6] = target: Mitogen-activated protein kinase 10 (Mus musculus) (UniProt Q61831); experiment: JNK3 AlphaScreen Assay (AID 530; active = well fitted curve in either direction with a large enough effect, not every such curve was filed as active;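 also: kinase came from lysate of stimulated human HepG2 cells; signal reports phosphorylation of biotinylated GST-cJun 1-79 at Ser73 with 10 µM ATP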)
# Outline: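 HepG2 lysate (IL-1b/TNFa pre-activated) + biotin-GST-cJun 1-79 + anti-pSer73 cJun; cpd titration, 15 min RT; ATP 10 uM start; Tris pH 7.6, MgCl2, DTT, vanadate; beads in EDTA buffer; AlphaScreen.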
# [7] = target: 3',5'-cyclic-AMP phosphodiesterase 4B (Homo sapiens) (UniProt Q07343); experiment: qHTS Assay for Inhibitors of PDE-IV (AID 607; active = well fitted activation curve with a large enough effect in the main read-out, with a control signal flat, not every such curve was filed as active)
# Outline: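 The readout is membrane depolarisation from a cAMP-sensing CNG channel, detected with a potential dye at ex 535/em 590. Cells were HEK293-derived (endogenous PDE-IV) at 1000 cells/well, titrated up to 22.9 uM final.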
# [8] = qHTS Assay for Lipid Storage Modulators (AID 1519; calls by dose curve); details: Drosophila S3 cells, BODIPY lipid droplet/cell ratio, laser cytometry, cells loaded with oleic acid
# Outline: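 Cells seeded at 5,000 per well were treated with compounds over a concentration series and loaded with oleic acid (400 uM, as added). Lipid droplet fluorescence (488 nm excitation, 500-530 nm channel) was read by laser-scanning cytometry and normalized to 20 uM Triacsin C.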
# [9] = target: ATP-dependent 6-phosphofructokinase (Trypanosoma brucei brucei) (UniProt O15648); experiment: qHTS Assay to Find Inhibitors of T. brucei phosphofructokinase: hit validation (AID 492961);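 also: luminescence reports ADP formed as PFK phosphorylates fructose-6-phosphate with ATP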
# Outline: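 Compounds titrated; %activity normalized to 0x and 1x enzyme controls, curve-fitted. Readout: ADP-Glo luminescence after 45 min room-temperature reaction of 1.25 nM PFK, 0.1 mM ATP, 0.5 mM F6P, pH 8.0.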
# [10] = target: Luciferin 4-monooxygenase (Photinus pyralis) (UniProt P08659); experiment: Biochemical firefly luciferase enzyme assay for NPC (AID 624030);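 also: purified P. pyralis luciferase at 10 nM with luciferin and ATP substrate; nearly all actives have a fitted effect of over 70% in size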
# Outline: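 Purified P. pyralis luciferase at 10 nM in 50 mM Tris Acetate (final), luminescence read within 5 minutes of enzyme addition to compounds. Activity normalised to PTC124 versus DMSO; concentration-response curves classed by r2, magnitude and activity.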
# [11] = S16 Schwann cell viability assay (CellTiter-Glo assay) (AID 624031);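 also: native untransfected S16 rat Schwann cells; cellular ATP luminescence as a viability measure; nearly all actives have a fitted effect of over 70% in size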
# Outline: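 Following overnight culture in 10% FBS DMEM, parental S16 rat Schwann cells are dosed for 24 h at 37 °C. Viability is read as CellTiter-Glo luminescence and expressed as % activity relative to DMSO (0%) and no-cell wells.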
# [12] = S16 Schwann cell PMP22 intronic element firefly luciferase assay (AID 624032); also: nearly all actives have a fitted effect of over 30% in size
# Outline: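 Rat S16 Schwann cells stably carrying firefly luciferase driven by a PMP22 intronic element, in 10% FBS, treated 24 h at 37 C. ONE-Glo luminescence normalized to PTC124 control and DMSO (0%); curves classed by r2, magnitude and activity.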
# [13] = qHTS profiling for inhibitors of Plasmodium falciparum proliferation (AID 504749); also: nearly all actives have a fitted effect of over 60% in size; details: P. falciparum in erythrocytes, SYBR Green DNA, 72 h, at 28.7 µM (top of the series)
# Outline: (§1)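 SYBR Green fluorescence (ex 485 nm, em 535 nm) reports parasite DNA after 72 h compound exposure of infected red cells at 0.3% parasitemia, 2.5% hematocrit; signal normalized to 0.29 uM artemisinin and vehicle wells.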
# 3D7 = experiment: as above; details: P. falciparum in erythrocytes, SYBR Green DNA, 72 h; series mostly up to 12.8 µM
# Outline: as §1
# 7G8 = experiment: as above; details: P. falciparum in erythrocytes, SYBR Green DNA, 72 h; series mostly up to 12.8 µM
# Outline: as §1
# AA1029 = experiment: as above; details: P. falciparum in erythrocytes, SYBR Green DNA, 72 h; series mostly up to 12.8 µM
# Outline: as §1
# AS120 = experiment: as above; details: P. falciparum in erythrocytes, SYBR Green DNA, 72 h; series mostly up to 28.7 µM
# Outline: as §1
# ATS189 = experiment: as above; details: P. falciparum in erythrocytes, SYBR Green DNA, 72 h; series mostly up to 12.8 µM
# Outline: as §1
# ATS95 = experiment: as above; details: P. falciparum in erythrocytes, SYBR Green DNA, 72 h; series mostly up to 12.8 µM
# Outline: as §1
# C2A = experiment: as above; details: P. falciparum in erythrocytes, SYBR Green DNA, 72 h; series mostly up to 12.8 µM
# Outline: as §1
# CP185 = experiment: as above; details: P. falciparum in erythrocytes, SYBR Green DNA, 72 h; series mostly up to 12.8 µM
# Outline: as §1
# CP191 = experiment: as above; details: P. falciparum in erythrocytes, SYBR Green DNA, 72 h; series mostly up to 12.8 µM
# Outline: as §1
# CP192 = experiment: as above; details: P. falciparum in erythrocytes, SYBR Green DNA, 72 h; series mostly up to 28.7 µM
# Outline: as §1
# CP194 = experiment: as above; details: P. falciparum in erythrocytes, SYBR Green DNA, 72 h; series mostly up to 12.8 µM
# Outline: as §1
# CP201 = experiment: as above; details: P. falciparum in erythrocytes, SYBR Green DNA, 72 h; series mostly up to 12.8 µM
# Outline: as §1
# CP203 = experiment: as above; details: P. falciparum in erythrocytes, SYBR Green DNA, 72 h; series mostly up to 12.8 µM
# Outline: as §1
# CP211 = experiment: as above; details: P. falciparum in erythrocytes, SYBR Green DNA, 72 h; series mostly up to 12.8 µM
# Outline: as §1
# CP215 = experiment: as above; details: P. falciparum in erythrocytes, SYBR Green DNA, 72 h; series mostly up to 28.7 µM
# Outline: as §1
# CP217 = experiment: as above; details: P. falciparum in erythrocytes, SYBR Green DNA, 72 h; series mostly up to 12.8 µM
# Outline: as §1
# CP237 = experiment: as above; details: P. falciparum in erythrocytes, SYBR Green DNA, 72 h; series mostly up to 12.8 µM
# Outline: as §1
# CP238 = experiment: as above; details: P. falciparum in erythrocytes, SYBR Green DNA, 72 h; series mostly up to 12.8 µM
# Outline: as §1
# CP247 = experiment: as above; details: P. falciparum in erythrocytes, SYBR Green DNA, 72 h; series mostly up to 12.8 µM
# Outline: as §1
# CP250 = experiment: as above; details: P. falciparum in erythrocytes, SYBR Green DNA, 72 h; series mostly up to 12.8 µM
# Outline: as §1
# CP252 = experiment: as above; details: P. falciparum in erythrocytes, SYBR Green DNA, 72 h; series mostly up to 12.8 µM
# Outline: as §1
# Sequence of Glucocorticoid receptor (Homo sapiens) (P04150 whole entry, looked up, the tested form may be a part): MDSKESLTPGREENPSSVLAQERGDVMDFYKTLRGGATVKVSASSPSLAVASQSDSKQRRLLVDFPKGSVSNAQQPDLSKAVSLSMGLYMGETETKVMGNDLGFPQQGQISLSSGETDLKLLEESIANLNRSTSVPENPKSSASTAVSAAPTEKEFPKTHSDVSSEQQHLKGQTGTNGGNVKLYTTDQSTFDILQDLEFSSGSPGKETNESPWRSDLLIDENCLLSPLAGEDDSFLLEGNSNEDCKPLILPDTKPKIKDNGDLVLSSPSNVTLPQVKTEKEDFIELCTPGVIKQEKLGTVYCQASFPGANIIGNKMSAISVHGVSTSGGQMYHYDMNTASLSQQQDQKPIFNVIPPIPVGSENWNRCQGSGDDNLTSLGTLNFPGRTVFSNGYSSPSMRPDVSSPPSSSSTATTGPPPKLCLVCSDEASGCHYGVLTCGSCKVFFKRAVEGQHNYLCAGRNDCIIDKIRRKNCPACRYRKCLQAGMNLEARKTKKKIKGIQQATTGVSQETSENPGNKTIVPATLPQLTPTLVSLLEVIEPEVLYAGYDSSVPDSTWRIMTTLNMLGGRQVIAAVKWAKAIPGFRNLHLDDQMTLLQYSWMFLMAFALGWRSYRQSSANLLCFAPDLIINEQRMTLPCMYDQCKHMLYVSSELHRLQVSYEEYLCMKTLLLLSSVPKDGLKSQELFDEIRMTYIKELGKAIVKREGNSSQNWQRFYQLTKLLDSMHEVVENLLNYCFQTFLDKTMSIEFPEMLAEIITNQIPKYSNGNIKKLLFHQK
# Sequence of 3',5'-cyclic-AMP phosphodiesterase 4B (Homo sapiens) (Q07343 whole entry, looked up): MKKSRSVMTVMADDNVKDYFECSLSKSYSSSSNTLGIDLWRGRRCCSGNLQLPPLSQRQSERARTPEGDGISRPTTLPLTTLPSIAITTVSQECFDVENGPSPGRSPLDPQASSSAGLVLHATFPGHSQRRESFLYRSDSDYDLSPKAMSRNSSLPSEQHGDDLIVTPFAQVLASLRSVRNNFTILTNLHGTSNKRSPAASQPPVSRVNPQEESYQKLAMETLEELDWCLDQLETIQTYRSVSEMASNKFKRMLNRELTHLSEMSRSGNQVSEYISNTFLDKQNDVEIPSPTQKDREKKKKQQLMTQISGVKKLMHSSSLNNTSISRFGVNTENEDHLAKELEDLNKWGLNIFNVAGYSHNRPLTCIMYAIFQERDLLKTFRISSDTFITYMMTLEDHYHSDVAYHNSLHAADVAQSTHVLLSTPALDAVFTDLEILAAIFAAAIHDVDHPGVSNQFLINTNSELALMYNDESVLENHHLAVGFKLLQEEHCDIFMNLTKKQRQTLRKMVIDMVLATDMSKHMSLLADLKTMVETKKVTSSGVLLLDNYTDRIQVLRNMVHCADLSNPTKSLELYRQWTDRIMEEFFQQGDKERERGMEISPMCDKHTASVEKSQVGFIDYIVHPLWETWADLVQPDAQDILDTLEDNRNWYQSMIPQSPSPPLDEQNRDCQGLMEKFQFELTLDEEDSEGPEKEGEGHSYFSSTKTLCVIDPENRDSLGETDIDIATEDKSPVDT
# Sequence of ATP-dependent 6-phosphofructokinase (Trypanosoma brucei brucei) (O15648 whole entry, looked up): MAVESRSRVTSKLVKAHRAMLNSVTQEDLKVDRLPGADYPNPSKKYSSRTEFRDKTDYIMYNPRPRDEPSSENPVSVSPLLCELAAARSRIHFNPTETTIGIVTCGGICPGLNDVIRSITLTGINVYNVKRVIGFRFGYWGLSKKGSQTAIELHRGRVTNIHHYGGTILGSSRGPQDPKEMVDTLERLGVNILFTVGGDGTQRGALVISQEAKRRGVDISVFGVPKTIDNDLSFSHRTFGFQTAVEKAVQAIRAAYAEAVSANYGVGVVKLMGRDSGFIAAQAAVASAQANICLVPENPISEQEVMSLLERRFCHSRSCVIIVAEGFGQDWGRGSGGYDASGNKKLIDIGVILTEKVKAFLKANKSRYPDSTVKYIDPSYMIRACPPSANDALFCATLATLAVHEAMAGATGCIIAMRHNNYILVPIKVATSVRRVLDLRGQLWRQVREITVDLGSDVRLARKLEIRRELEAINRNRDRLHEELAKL
# Sequence of Luciferin 4-monooxygenase (Photinus pyralis) (P08659 whole entry, looked up): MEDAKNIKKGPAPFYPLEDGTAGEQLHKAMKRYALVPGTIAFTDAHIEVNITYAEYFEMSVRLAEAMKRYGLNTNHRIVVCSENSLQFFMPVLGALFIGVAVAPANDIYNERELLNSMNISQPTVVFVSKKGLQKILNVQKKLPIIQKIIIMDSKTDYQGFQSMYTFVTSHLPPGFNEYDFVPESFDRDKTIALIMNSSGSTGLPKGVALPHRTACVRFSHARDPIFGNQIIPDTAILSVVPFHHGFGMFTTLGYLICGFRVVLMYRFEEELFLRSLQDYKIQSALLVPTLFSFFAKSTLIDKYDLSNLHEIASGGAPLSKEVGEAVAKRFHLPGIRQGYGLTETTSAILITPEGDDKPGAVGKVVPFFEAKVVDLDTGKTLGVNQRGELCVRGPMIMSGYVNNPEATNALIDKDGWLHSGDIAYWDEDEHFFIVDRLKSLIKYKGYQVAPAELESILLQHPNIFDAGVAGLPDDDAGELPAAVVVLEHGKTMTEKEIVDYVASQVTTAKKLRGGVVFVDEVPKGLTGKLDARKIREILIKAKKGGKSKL
structure (smiles),measurement,setting,value
CN[C@@H](CC(C)C)C(=O)N[C@@H]1C(=O)N[C@H](CC(N)=O)C(=O)N[C@@H]2C(=O)N[C@H]3C(=O)N[C@H](C(=O)N[C@H](C(=O)O)c4cc(O)cc(O)c4-c4cc3ccc4O)[C@H](O)c3ccc(c(Cl)c3)Oc3cc2cc(c3O[C@H]2O[C@@H](CO)[C@@H](O)[C@@H](O)[C@@H]2O[C@@H]2C[C@](C)(N)[C@H](O)[C@H](C)O2)Oc2ccc(cc2Cl)[C@@H]1O,"activity change, negative = inhibition",[1],4.27% [at 17.2 µM] (inactive)
same,"activity change, negative = inhibition",[2],-5.38% [at 17.2 µM] (inactive)
same,"activity, negative = inhibition",[3],7.22% [at 17.2 µM] (inactive)
same,Potency,[4],> 20.6 µM (inactive)
same,Potency,[5],> 20.6 µM (inactive)
same,Potency,[6],inactive
same,Potency,[7],inactive
same,"activity change, negative = inhibition",[8]; at 25.7 µM (top of the series),-2.11% (inactive)
same,max response,[8]; measured here: cell count channel max response,5.45%
same,max response,[8]; measured here: lipid channel max response,3.37%
same,outcome,[9],inactive
same,outcome,[10],inactive
same,Potency,[11],inactive
same,Potency,[12],inactive
same,"activity, negative = inhibition",[13]; parasite line A,3.64% (inactive)
same,"activity, negative = inhibition",[13]; parasite line B,4.98% (inactive)
same,Potency,3D7,inactive
same,Potency,7G8,inactive
same,Potency,AA1029,inactive
same,Potency,AS120,inactive
same,Potency,ATS189,inactive
same,Potency,ATS95,inactive
same,Potency,C2A,inactive
same,Potency,CP185,inactive
same,Potency,CP191,inactive
same,Potency,CP192,inactive
same,Potency,CP194,inactive
same,Potency,CP201,inactive
same,Potency,CP203,inactive
same,Potency,CP211,inactive
same,Potency,CP215,inactive
same,Potency,CP217,inactive
same,Potency,CP237,inactive
same,Potency,CP238,inactive
same,Potency,CP247,inactive
same,Potency,CP250,inactive
same,Potency,CP252,inactive
